DENV2 CPE rescue: protects cells from dengue virus 2 cytopathic effect; actives 1.7% (n = 350,000); DENV2-infected cells, cytopathic effect rescue, plate reader; AID 651640; CPE inhibition, % at 9.99 µM; in the data active means CPE inhibition above about 20%, passing the limit was not always enough; inconclusive means no clear call, values can overlap the other calls; tested in BHK-21 cells;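 further: 0% = median of neutral control wells and 100% = median of positive control wells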
PvdQ acylase: blocks Pseudomonas aeruginosa PvdQ acylase activity | purified PvdQ acylase, fluorescence plate reader | inhibition, % at 10 µM | AID 488965 | actives 0.063% (n = 340,000); in the data active means inhibition above about 30%, passing the limit was not always enough; inconclusive means no clear call, values can overlap the other calls;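 further: 0% = vehicle neutral wells and 100% = reference inhibitor wells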
C2C12 statin: suppressors of simvastatin-induced myotoxicity in C2C12 myotubes. ATP luminescence, 48 h; scaled: DMSO 0, geranylgeraniol control 100. rescue of ATP level, % at 7.49 µM. actives 0.78% (n = 330,000);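 active means mean ATP rescue above about 67%, or every replicate alone reaching that limit, limit read from the data, passing the limit was not always enough; inconclusive means no clear call, values can overlap the other calls; inactive means mean under the limit and some replicate under it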;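 further: myotubes were challenged with 10 µM simvastatin during compound exposure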
PGC1a acetyl inh: PGC1a acetylation modulation, inhibitor mode; U2OS PGC1a acetylation, AlphaScreen anti-acetyl-lysine; with virally co-expressed GCN5 acetyltransferase; inhibition, % at 15.6 µM; actives 0.17% (n = 350,000);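 active means every replicate shows inhibition of at least 40%; inconclusive means mean inhibition at least 40% but some replicate below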;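 further: 0% = neutral control wells and 100% = positive control wells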
miR122 inh: miR-122 inhibition in Huh7 cells. Huh7 miR-122 Renilla luciferase sensor, 48 h; neutral wells = 0, positive control = 100. activation (reporter increase), % at 12.5 µM. actives 0.3% (n = 340,000). AID 602342;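 active means mean replicate activation score at least 90 and every replicate individually at or above 90; inconclusive means only one of the two criteria met; inactive means neither criterion met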;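 further: higher luciferase means less miR-122 activity so hits act as miR-122 inhibitors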
Active calls of the source: *; ? = inconclusive; nt = not tested or not shown; [ ] = another dose, or the depositor's remark. The list is not random: actives were taken first. Their share in the collection is about 2.2%.

SMILES | DENV2 CPE rescue | PvdQ acylase | C2C12 statin | PGC1a acetyl inh | miR122 inh
CCN(CC)Cc1c(O)ccc2c1O/C(=C\C=C\c1ccccc1)C2=O | 11 | -14 | 106* | 24 | 278*
Clc1ccc2scc(CN3CCCC3)c2c1 | 8 | 81* | nt | nt | nt
O=C(C1CCCCC1)N1CC2(C1)[C@@H](c1ccccc1)[C@@H](CO)N2CC1CCCC1 | 69* | nt | nt | 8 | nt
C[C@H]1CN([C@@H](C)CO)C(=O)Cc2cc(NC(=O)CCC(F)(F)F)ccc2O[C@H]1CN(C)Cc1ccc(Cl)c(Cl)c1 | 5 | nt | 5 | -4 | -7[16.7 µM]
CCN1CCN(C(=O)c2ccc(CS(=O)(=O)Cc3ccccc3F)o2)CC1 | 0 | -5 | 95* | -23 | -5
O=C(NCc1cccnc1)/C(=C\c1ccc(-c2ccc(Cl)c(Cl)c2)o1)S(=O)(=O)c1ccccc1 | 3 | 3 | nt | 59* | 10
O=C(CCc1ccc(S(=O)(=O)NCc2ccccc2)cc1)NCc1ccc2c(c1)OCO2 | nt | -10 | 31 | 15 | 7
COc1ccc2c3c([nH]c2c1)[C@H](CO)N(C(=O)c1cccc(F)c1)CC31CCN(C(=O)c2ccccc2)CC1 | 12 | nt | nt | -9 | nt
CC1CCCC=CC2CC(OC(=O)CN(C)C)CC2C(O)C=CC(=O)O1 (stereo not given) | -30 | -10 | nt | 67* | -2
Cc1nn(C)cc1NC(=O)C[C@H]1CC[C@H]2[C@@H](COc3ccc(NC(=O)C(C)C)cc3C(=O)N2C)O1 | 2 | nt | 6 | -2 | -4[16.7 µM]
CO[C@H]1CN(C)C(=O)c2cc(NC(=O)Nc3ccccc3Cl)ccc2OC[C@@H](C)NC[C@H]1C | 20* | nt | -8 | 3 | 12[16.7 µM]
CCCC(=O)Nc1ccc2c(c1)C(=O)N(C)[C@@H]1CC[C@H](CC(=O)NCCCN(C)C)O[C@H]1CO2 | 5 | nt | -10 | 8 | 4[16.7 µM]
c1cncc(CNc2ncnc3ccc(-c4ccoc4)cc23)c1 | ? | -3 | 0 | 55* | 10
CNC[C@@H]1Oc2ccc(NC(=O)CCC(F)(F)F)cc2CC(=O)N([C@H](C)CO)C[C@@H]1C | 3 | nt | 22 | 0 | 0[16.7 µM]
Cc1noc(C)c1NC(=O)Nc1ccc2c(c1)C(=O)N([C@@H](C)CO)C[C@@H](C)[C@@H](CN(C)Cc1ccc(Cl)c(Cl)c1)OCCCC[C@@H](C)O2 | 30* | nt | nt | 14 | -15[16.7 µM]
CCC(=O)N1C[C@H](C)[C@H](OC)CN(C)C(=O)c2ccc(NC(=O)NC(C)C)cc2OC[C@@H]1C | 13 | nt | 0 | -9 | 11[16.7 µM]
O=S(=O)(c1ccc(F)cc1)N1CC[C@@H]2[C@@H](CO)Nc3ccc(C#Cc4cccc(F)c4)cc3[C@@H]21 | 24* | nt | nt | 6 | nt
CN(C)CC(=O)N1CC[C@H]2[C@@H]1c1cc(-c3ccccc3F)ccc1N(C)[C@H]2CO | 22* | nt | -12 | -4 | -11[16.7 µM]
C[C@H]1CN([C@@H](C)CO)C(=O)c2c(c3ccccc3n2C)-c2ccccc2CO[C@@H]1CN(C)C(=O)Nc1cccc(C(F)(F)F)c1 | 11 | nt | nt | -6 | nt
COc1ccc(S(=O)(=O)Nc2ccc3c(c2)C(=O)N([C@H](C)CO)C[C@H](C)[C@H](CN(C)S(C)(=O)=O)OCCCC[C@@H](C)O3)cc1 | 20* | nt | nt | 9 | 3[16.7 µM]
OC[C@H]1[C@@H](c2ccc(-c3ccc(F)cc3)cc2)[C@@H]2CN(Cc3ccncc3)CCCCN12 | 17 | nt | 4 | -4 | 15[16.7 µM]
O=C(C[C@@H]1CC[C@@H]2[C@H](COC[C@@H](O)CN2Cc2ccc(F)cc2)O1)NCCc1ccccc1 | 28* | nt | 24 | -19 | -7[16.7 µM]
Cc1ccc2c(c1)-n1c(nc3cc(F)ccc3c1=O)C(Cc1ccc(O)cc1)NC2=O (stereo not given) | -1 | nt | nt | nt | nt
Cc1ccc(N2C(=O)CCSC23C(=O)Nc2ccccc23)cc1 (stereo not given) | nt | -14 | -22 | -11 | 5
O=C(O)C[C@@H]1C[C@@H]2c3cc(NC(=O)CC4CC4)ccc3O[C@@H]2[C@H](CO)O1 | 30* | nt | -2 | -1 | -3[16.7 µM]
SMILES | DENV2 CPE rescue | PvdQ acylase | C2C12 statin | PGC1a acetyl inh | miR122 inh
CCO[C@H]1OC(C(=O)N2CCCCCCC2)=C[C@@H](C2CC2)[C@@H]1CCCO | 1 | nt | nt | 0 | nt
CC(C)NC(=O)Nc1ccc2c(c1)CC(=O)N([C@@H](C)CO)C[C@@H](C)[C@@H](CN(C)C(=O)Nc1ccc(C(F)(F)F)cc1)O2 | -13 | nt | -5 | -5 | 5[16.7 µM]
CN(C(=O)CS(=O)(=O)c1cn(CC(=O)N2CCCCC2)c2ccccc12)c1ccccc1 | 64* | -16 | 0 | nt | nt
O=C(NNC(=S)Nc1ccccc1)C1CC1 | nt | -8 | -4 | 6 | -5
COc1cccc(NC(=O)N(C)C[C@@H]2OCc3cnnn3CCCC(=O)N([C@@H](C)CO)C[C@@H]2C)c1 | 79* | nt | 5 | 5 | -3[16.7 µM]
Cc1ccc(C)c(S(=O)(=O)Nc2ccc3[nH]c(=O)[nH]c3c2)c1 | -2 | -10 | 8 | nt | nt
CS(=O)(=O)N1CCCCN2[C@H](CO)[C@H](c3ccc(C#Cc4ccccn4)cc3)[C@@H]2C1 | 33* | nt | nt | 14 | 11[16.7 µM]
COC(=O)[C@]12CCCCC=C1N(CCC1=CCCCC1)C(=O)[C@H](CC(=O)NCc1cccc(C(F)(F)F)c1)C2 | 51* | nt | nt | nt | nt
O=C(COc1cccc2cccnc12)Nc1nccs1 | nt | 4 | -2 | -2 | 8
COc1ccc(S(=O)(=O)Nc2ccc3c(c2)C(=O)N([C@H](C)CO)C[C@H](C)[C@@H](CN(C)S(C)(=O)=O)OCCCC[C@H](C)O3)cc1 | 9 | nt | nt | 20 | 8[16.7 µM]
C[C@@H]1CCCCO[C@H](CN(C)C(=O)Nc2ccccc2)[C@H](C)CN([C@@H](C)CO)C(=O)c2cc(NS(C)(=O)=O)ccc2O1 | 2 | nt | nt | 11 | 3[16.7 µM]
C[C@@H]1CN([C@@H](C)CO)C(=O)Cc2cc(NC(=O)Cc3cn(C)c4ccccc34)ccc2O[C@H]1CN(C)Cc1ccc(Oc2ccccc2)cc1 | 1 | nt | 76* | -18 | -7[16.7 µM]
Cc1noc(C)c1S(=O)(=O)Nc1ccc2c(c1)C(=O)N([C@H](C)CO)C[C@H](C)[C@@H](CN(C)C(=O)CCCN(C)C)OCCCC[C@H](C)O2 | 79* | nt | nt | 6 | -5[16.7 µM]
Cc1ccc(S(=O)(=O)N(C)C[C@H]2OCCCC[C@@H](C)Oc3ccc(NC(=O)CCC(F)(F)F)cc3C(=O)N([C@@H](C)CO)C[C@H]2C)cc1 | -2 | nt | nt | -22 | 3[16.7 µM]
CCOC(=O)CN(C(=O)CCC(=O)Nc1cc(C)on1)C(C(=O)NC1CCCC1)c1cccnc1 (stereo not given) | nt | -2 | nt | nt | -2
COc1cccc(NC(=O)CN(C)C(=O)Cc2ccc3c(c2)OCCO3)c1 | 42* | -17 | 1 | nt | -13
O=C(Nc1ccc(Br)cc1)C1CCCN1S(=O)(=O)c1cccs1 (stereo not given) | nt | -4 | 139* | 8 | 1
COc1ccc(-c2cc(C(=O)N/N=C/c3cccnc3)c3ccccc3n2)cc1 | 0 | -12 | -2 | nt | nt
O=C(NCC1CC1)[C@H]1[C@H](CO)[C@H]2Cn3c(ccc(-c4cccnc4)c3=O)[C@H]2N1C(=O)NC1CCCC1 | 3 | nt | 5 | nt | 2[16.7 µM]
CCN(CC)S(=O)(=O)c1ccc2c(c1)N(CC(=O)NCCN1CCOCC1)C(=O)CO2 | 6 | -11 | 116* | 3 | -1
CC(=O)Nc1cc(-c2nn(C)c(=O)c3ccccc23)ccc1N1CCOCC1 | nt | -15 | 106* | 3 | -2
